# Experimental data reported in the supplement of paper PMC8728848.
# This is one part of a sample in which the strongest signals are shown more often than they occur.
# What was measured:
# Assay in all cases: glycan array binding signal (z-score within array); higher = stronger binding
# Details in all cases: glycan notation: IUPAC condensed, linker removed
# [1] = target: Fuc(a1-2)Gal(b1-3)GlcNAc(b1-2)Man(a1-3)[Fuc(a1-2)Gal(b1-3)GlcNAc(b1-2)Man(a1-6)]Man(b1-4)GlcNAc(b1-4)[Fuc(a1-6)]GlcNAc
# Method in brief: (§1)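 The binding signal is a Z-score computed within each array and averaged over linkers. Arrays of the same protein sequence at different concentrations or buffers were also averaged together. Data originate from 3228 arrays in the Consortium for Functional Glycomics database, kept only where the protein sequence was available.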
# [2] = target: Fuc(a1-2)Gal(b1-3)GlcNAc(b1-3)[Neu5Ac(a2-6)Gal(b1-4)GlcNAc(b1-6)]Gal(b1-4)Glc
# Method in brief: as §1
# [3] = target: Fuc(a1-2)Gal(b1-4)GlcNAc(b1-2)[Fuc(a1-2)Gal(b1-4)GlcNAc(b1-4)]Man(a1-3)[Fuc(a1-2)Gal(b1-4)GlcNAc(b1-2)Man(a1-6)]Man(b1-4)GlcNAc(b1-4)GlcNAc
# Method in brief: as §1
# [4] = target: Fuc(a1-2)Gal(b1-4)GlcNAc(b1-6)GalNAc
# Method in brief: as §1
# [5] = target: Fuc(a1-2)Gal6S(b1-3)GlcNAc6S
# Method in brief: as §1
# [6] = target: Fuc(a1-2)[Gal(a1-3)]Gal(b1-3)GlcNAc(b1-2)Man(a1-3)[Fuc(a1-2)[Gal(a1-3)]Gal(b1-3)GlcNAc(b1-2)Man(a1-6)]Man(b1-4)GlcNAc(b1-4)GlcNAc
# Method in brief: as §1
# [7] = target: Fuc(a1-2)[Gal(a1-3)]Gal(b1-3)GlcNAc(b1-6)GalNAc
# Method in brief: as §1
# [8] = target: Fuc(a1-2)[Gal(a1-3)]Gal(b1-4)GlcNAc
# Method in brief: as §1
# [9] = target: Fuc(a1-2)[Gal(a1-3)]Gal(b1-4)[Fuc(a1-3)]GlcNAc(b1-3)GalNAc
# Method in brief: as §1
# [10] = target: Fuc(a1-2)[GalNAc(a1-3)]Gal(b1-4)GlcNAc(b1-2)Man(a1-3)[Fuc(a1-2)[GalNAc(a1-3)]Gal(b1-4)GlcNAc(b1-2)Man(a1-6)]Man(b1-4)GlcNAc(b1-4)[Fuc(a1-6)]GlcNAc
# Method in brief: as §1
# [11] = target: Fuc(a1-2)[GalNAc(b1-3)]Gal
# Method in brief: as §1
# Fuc(a1-4)GlcNAc = target: Fuc(a1-4)GlcNAc
# Method in brief: as §1
# [12] = target: Gal(a1-3)Gal(b1-3)[Fuc(a1-4)]GlcNAc(b1-2)Man(a1-3)[Gal(a1-3)Gal(b1-3)[Fuc(a1-4)]GlcNAc(b1-2)Man(a1-6)]Man(b1-4)GlcNAc(b1-4)GlcNAc
# Method in brief: as §1
# Gal(a1-3)GalNAc = target: Gal(a1-3)GalNAc
# Method in brief: as §1
# Gal(b1-3)Gal(b1-4)GlcNAc = target: Gal(b1-3)Gal(b1-4)GlcNAc
# Method in brief: as §1
# [13] = target: Gal(b1-3)GlcNAc(a1-6)Gal(b1-4)GlcNAc
# Method in brief: as §1
# [14] = target: Gal(b1-3)GlcNAc(b1-3)Gal(b1-4)GlcNAc(b1-2)Man(a1-3)[Gal(b1-3)GlcNAc(b1-3)Gal(b1-4)GlcNAc(b1-2)Man(a1-6)]Man(b1-4)GlcNAc(b1-4)GlcNAc
# Method in brief: as §1
# [15] = target: Gal(b1-3)GlcNAc(b1-6)Gal(b1-4)GlcNAc
# Method in brief: as §1
# [16] = target: Gal(b1-3)GlcNAc(b1-6)GalNAc
# Method in brief: as §1
# Gal(b1-4)Gal = target: Gal(b1-4)Gal
# Method in brief: as §1
# Gal(b1-4)Glc6S = target: Gal(b1-4)Glc6S
# Method in brief: as §1
# [17] = target: Gal(b1-4)GlcNAc(a1-6)Gal(b1-4)GlcNAc
# Method in brief: as §1
# [18] = target: Gal(b1-4)GlcNAc(b1-2)[Gal(b1-4)GlcNAc(b1-4)]Man(a1-3)[Gal(b1-4)GlcNAc(b1-2)[Gal(b1-4)GlcNAc(b1-6)]Man(a1-6)]Man(b1-4)GlcNAc(b1-4)GlcNAc
# Method in brief: as §1
# [19] = target: Gal(b1-4)GlcNAc(b1-2)[Gal(b1-4)GlcNAc(b1-6)]Man(a1-6)[Gal(b1-4)GlcNAc(b1-2)Man(a1-3)]Man(b1-4)GlcNAc(b1-4)[Fuc(a1-6)]GlcNAc
# Method in brief: as §1
# [20] = target: Gal(b1-4)GlcNAc(b1-3)Gal(b1-3)GalNAc
# Method in brief: as §1
# [21] = target: Gal(b1-4)GlcNAc(b1-3)Gal(b1-4)[Fuc(a1-3)]GlcNAc(b1-3)Gal(b1-4)[Fuc(a1-3)]GlcNAc
# Method in brief: as §1
# [22] = target: Gal(b1-4)GlcNAc(b1-6)GalNAc
# Method in brief: as §1
# [23] = target: Gal3S(b1-4)[Fuc(a1-3)]GlcNAc
# Method in brief: as §1
# Gal6S(b1-4)GlcNAc = target: Gal6S(b1-4)GlcNAc
# Method in brief: as §1
# GalNAc(a1-3)Gal = target: GalNAc(a1-3)Gal
# Method in brief: as §1
# [24] = target: GalNAc(a1-3)GalNAc(b1-3)Gal(a1-4)Gal(b1-4)Glc
# Method in brief: as §1
# GalNAc(b1-3)Gal = target: GalNAc(b1-3)Gal
# Method in brief: as §1
# GalNAc(b1-3)GlcNAc = target: GalNAc(b1-3)GlcNAc
# Method in brief: as §1
# GalNAc(b1-4)GlcNAc = target: GalNAc(b1-4)GlcNAc
# Method in brief: as §1
# [25] = target: GalNAc(b1-4)GlcNAc(b1-3)GalNAc(b1-4)GlcNAc
# Method in brief: as §1
# GalNAc(b1-4)GlcNAc6S = target: GalNAc(b1-4)GlcNAc6S
# Method in brief: as §1
# [26] = target: Glc(a1-6)Glc(a1-6)Glc(a1-6)Glc
# Method in brief: as §1
# Glc(b1-6)Glc = target: Glc(b1-6)Glc
# Method in brief: as §1
# GlcA(b1-3)Gal = target: GlcA(b1-3)Gal
# Method in brief: as §1
# GlcA(b1-3)GlcNAc = target: GlcA(b1-3)GlcNAc
# Method in brief: as §1
# [27] = target: GlcNAc(b1-3)Gal(b1-4)GlcNAc(b1-3)Gal(b1-4)GlcNAc(b1-3)Gal(b1-4)GlcNAc(b1-3)Gal(b1-4)GlcNAc(b1-2)[GlcNAc(b1-3)Gal(b1-4)GlcNAc(b1-3)Gal(b1-4)GlcNAc(b1-3)Gal(b1-4)GlcNAc(b1-3)Gal(b1-4)GlcNAc(b1-6)]Man(a1-6)[GlcNAc(b1-3)Gal(b1-4)GlcNAc(b1-3)Gal(b1-4)GlcNAc(b1-3)Gal(b1-4)GlcNAc(b1-3)Gal(b1-4)GlcNAc(b1-2)Man(a1-3)]Man(b1-4)GlcNAc(b1-4)[Fuc(a1-6)]GlcNAc
# Method in brief: as §1
# [28] = target: GlcNAc(b1-3)Gal(b1-4)GlcNAc(b1-6)[Gal(b1-3)]GalNAc
# Method in brief: as §1
# GlcNAc(b1-6)GalNAc = target: GlcNAc(b1-6)GalNAc
# Method in brief: as §1
# [29] = target: Man(a1-2)Man(a1-2)Man(a1-3)Man
# Method in brief: as §1
# [30] = target: Man(a1-3)[Man(a1-6)]Man(a1-6)[Man(a1-2)Man(a1-3)]Man(b1-4)GlcNAc(b1-4)GlcNAc
# Method in brief: as §1
# [31] = target: Neu5Ac(a2-3)Gal(b1-3)GlcNAc(b1-3)Gal(b1-4)GlcNAc
# Method in brief: as §1
# [32] = target: Neu5Ac(a2-3)Gal(b1-3)[Fuc(a1-4)]GlcNAc
# Method in brief: as §1
# [33] = target: Neu5Ac(a2-3)Gal(b1-4)GlcNAc(b1-2)Man
# Method in brief: as §1
# [34] = target: Neu5Ac(a2-3)Gal(b1-4)GlcNAc(b1-3)Gal
# Method in brief: as §1
# [35] = target: Neu5Ac(a2-3)Gal(b1-4)GlcNAc(b1-3)Gal(b1-4)GlcNAc(b1-2)Man(a1-3)[Neu5Ac(a2-3)Gal(b1-4)GlcNAc(b1-3)Gal(b1-4)GlcNAc(b1-2)Man(a1-6)]Man(b1-4)GlcNAc(b1-4)GlcNAc
# Method in brief: as §1
# [36] = target: Neu5Ac(a2-3)Gal(b1-4)[Fuc(a1-3)]GlcNAc(b1-3)Gal(b1-4)GlcNAc
# Method in brief: as §1
# [37] = target: Neu5Ac(a2-3)Gal(b1-4)[Fuc(a1-3)]GlcNAc(b1-6)[Gal(b1-3)]GalNAc
# Method in brief: as §1
# [38] = target: Neu5Ac(a2-6)Gal(b1-4)GlcNAc(b1-2)Man
# Method in brief: as §1
# [39] = target: Neu5Ac(a2-6)Gal(b1-4)GlcNAc(b1-2)Man(a1-6)[Gal(b1-4)GlcNAc(b1-2)Man(a1-3)]Man(b1-4)GlcNAc(b1-4)GlcNAc
# Method in brief: as §1
# [40] = target: Neu5Ac(a2-8)Neu5Ac(a2-8)Neu5Ac(a2-3)[Gal(b1-3)GalNAc(b1-4)]Gal(b1-4)Glc
# Method in brief: as §1
# Neu5Ac(b2-6)GalNAc = target: Neu5Ac(b2-6)GalNAc
# Method in brief: as §1
binder,measurement,setting,value
"MGL2 (Mus musculus), Q8JZN1 (protein) MTMRYENFQNLEREEKNQEMRNGDKKGGMESPKFALIPSQSFLWRILSWTHLLLFSLGLSLLLLVVISVIGSQNSQLRRDLGTLRAILDNTTSKIKAEFQSLDSRADNFEKGISSLKVDVEDHRQELQAGRDLSQKVTSLESTLEKREQALKTDLSDLTDHVQQLETDLKALTCQLANLKNNGSEVACCPLHWTEHEGSCYWFSESEKSWPEADKYCRLENSHLVVVNSLEEQNFLQNRLANVLSWMGLTDQNGPWRWVDGTDFDKGFKNWRPLQPDNWHGHMLGGGEDCAHFSYDGRWNDDVCQRHYHWICETELGKASSAHSPQLIASVP",glycan array binding signal (z-score),[1],-0.201
same,glycan array binding signal (z-score),[2],-0.188
same,glycan array binding signal (z-score),[3],-0.106
same,glycan array binding signal (z-score),[4],1.79
same,glycan array binding signal (z-score),[5],0.028
same,glycan array binding signal (z-score),[6],-0.255
same,glycan array binding signal (z-score),[7],0.323
same,glycan array binding signal (z-score),[8],-0.162
same,glycan array binding signal (z-score),[9],-0.252
same,glycan array binding signal (z-score),[10],-0.211
same,glycan array binding signal (z-score),[11],12.2
same,glycan array binding signal (z-score),Fuc(a1-4)GlcNAc,0.024
same,glycan array binding signal (z-score),[12],-0.193
same,glycan array binding signal (z-score),Gal(a1-3)GalNAc,-0.18
same,glycan array binding signal (z-score),Gal(b1-3)Gal(b1-4)GlcNAc,-0.137
same,glycan array binding signal (z-score),[13],0.067
same,glycan array binding signal (z-score),[14],-0.097
same,glycan array binding signal (z-score),[15],-0.035
same,glycan array binding signal (z-score),[16],2.02
same,glycan array binding signal (z-score),Gal(b1-4)Gal,-0.267
same,glycan array binding signal (z-score),Gal(b1-4)Glc6S,-0.225
same,glycan array binding signal (z-score),[17],-0.091
same,glycan array binding signal (z-score),[18],-0.247
same,glycan array binding signal (z-score),[19],-0.193
same,glycan array binding signal (z-score),[20],-0.14
same,glycan array binding signal (z-score),[21],-0.1
same,glycan array binding signal (z-score),[22],3.5
same,glycan array binding signal (z-score),[23],-0.228
same,glycan array binding signal (z-score),Gal6S(b1-4)GlcNAc,-0.276
same,glycan array binding signal (z-score),GalNAc(a1-3)Gal,1.48
same,glycan array binding signal (z-score),[24],-0.259
same,glycan array binding signal (z-score),GalNAc(b1-3)Gal,4.95
same,glycan array binding signal (z-score),GalNAc(b1-3)GlcNAc,8.82
same,glycan array binding signal (z-score),GalNAc(b1-4)GlcNAc,5.73
same,glycan array binding signal (z-score),[25],2.48
same,glycan array binding signal (z-score),GalNAc(b1-4)GlcNAc6S,3.46
same,glycan array binding signal (z-score),[26],0.014
same,glycan array binding signal (z-score),Glc(b1-6)Glc,-0.253
same,glycan array binding signal (z-score),GlcA(b1-3)Gal,-0.219
same,glycan array binding signal (z-score),GlcA(b1-3)GlcNAc,0.307
same,glycan array binding signal (z-score),[27],-0.062
same,glycan array binding signal (z-score),[28],-0.047
same,glycan array binding signal (z-score),GlcNAc(b1-6)GalNAc,6.85
same,glycan array binding signal (z-score),[29],-0.161
same,glycan array binding signal (z-score),[30],-0.006
same,glycan array binding signal (z-score),[31],-0.274
same,glycan array binding signal (z-score),[32],-0.173
same,glycan array binding signal (z-score),[33],-0.034
same,glycan array binding signal (z-score),[34],-0.3
same,glycan array binding signal (z-score),[35],0.166
same,glycan array binding signal (z-score),[36],-0.189
same,glycan array binding signal (z-score),[37],-0.139
same,glycan array binding signal (z-score),[38],-0.19
same,glycan array binding signal (z-score),[39],-0.174
same,glycan array binding signal (z-score),[40],-0.194
same,glycan array binding signal (z-score),Neu5Ac(b2-6)GalNAc,-0.176
